These results are taken from PubChem BioAssay (NCATS).

One assay concerns CRL-7250. Briefly: Cytotoxic Profiling of Annotated Libraries Using Quantitative High-Throughput Screening (AID 1296008). Further: nearly all actives have a fitted effect of over 60% in size. Further: potency means the concentration at half of the fitted maximal effect. On max response: on the % scale 0 is the no-effect control and ±100 the full control effect. The conditions noted are these: Five cell lines viability, CellTiter-Glo ATP luminescence, 48-72 h; max response: hits give low values. In short, it runs like this:
(§1)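 Compounds were pin-transferred onto cells and incubated 48 or 72 hr at 37 degree Celsius, 95% humidity. CellTiter-Glo was added, plates sat 10 min at room temperature, then ATP-coupled luminescence was imaged as the viability read-out.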

For assay [1], the system named is HaCat. The assay is described as above. The note with it: Five cell lines viability, CellTiter-Glo ATP luminescence, 48-72 h; max response: hits give low values. In short, it runs like this: as §1
The test system of a further assay is KB-3-1. The description is as above. The conditions noted are these: Five cell lines viability, CellTiter-Glo ATP luminescence, 48-72 h; max response: hits give low values. In short, it runs like this: as §1
The subject of assay [2] is NIH3T3. Described as above. The note with it: Five cell lines viability, CellTiter-Glo ATP luminescence, 48-72 h; max response: hits give low values. In short, it runs like this:
as §1

Assay [3] concerns HACAT. Briefly: qHTS assay to identify novel small-molecules to repurpose for Merkel cell carcinoma treatment (AID 1296009). Further: nearly all actives have a fitted effect of over 60% in size. Further: potency means the concentration at half of the fitted maximal effect. The conditions noted are these: MCC and control cell lines, CellTiter-Glo viability, 72 h; at 44.8 µM (top of the series) unless noted. In short, it runs like this: (§2)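 Cells exposed to NPC (8-point) and MIPE (11-point) compound dilutions for 72 hr at 37 degree celsius; viability read by CellTiter-Glo luminescence, normalized to no-cell and DMSO in-plate controls.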

The test system of a further assay is MCC-13. The assay is described as above. The note with it: MCC and control cell lines, CellTiter-Glo viability, 72 h; series mostly up to 46 µM. In short, it runs like this:
as §2

The subject of the next assay is MKL-1. The assay is described as above. The note with it: MCC and control cell lines, CellTiter-Glo viability, 72 h; series mostly up to 46 µM. In short, it runs like this:
as §2

The test system of another assay is MKL-2. The description is as above. The note with it: MCC and control cell lines, CellTiter-Glo viability, 72 h; series mostly up to 46 µM. In short, it runs like this: as §2
The test system of a further assay is UISO. The assay is described as above. The note with it: MCC and control cell lines, CellTiter-Glo viability, 72 h; series mostly up to 46 µM. In short, it runs like this: as §2
The subject of the next assay is WaGa. Described as above. The note with it: MCC and control cell lines, CellTiter-Glo viability, 72 h; series mostly up to 46 µM. In short, it runs like this:
as §2

A further assay deals with C33A. Briefly: Primary qHTS to identify gynecologic anti-cancer compounds using libraries of approved drugs and bioactive compounds (AID 1345084). Further: on the % scale 0 is the no-effect control and ±100 the full control effect; nearly all actives have a fitted effect of over 55% in size. The note with it: Gynecologic cancer cell panel viability, ATPlite luminescence, 48 h; series mostly up to 57.5 µM. In short, it runs like this: (§3)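 ATP-based viability (ATPlite), 1,000 cells/well, 16 h pre-incubation, 48 h compound at 37 C, 5% CO2, 15 min RT before read.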

A further assay deals with Es-2. Described as above. The note with it: Gynecologic cancer cell panel viability, ATPlite luminescence, 48 h; series mostly up to 57.5 µM. In short, it runs like this: as §3
Another assay relates to HeLa. Described as above. The conditions noted are these: Gynecologic cancer cell panel viability, ATPlite luminescence, 48 h; series mostly up to 57.5 µM. In short, it runs like this:
as §3

The subject of another assay is HEK293. Nature of the assay: Cytotoxic Profiling of Annotated Libraries Using Quantitative High-Throughput Screening (AID 1296008). Further: nearly all actives have a fitted effect of over 60% in size. Further: potency means the concentration at half of the fitted maximal effect. On max response: on the % scale 0 is the no-effect control and ±100 the full control effect. The note with it: Five cell lines viability, CellTiter-Glo ATP luminescence, 48-72 h; max response: hits give low values. In short, it runs like this:
as §1

Another assay relates to MCC-26. Nature of the assay: qHTS assay to identify novel small-molecules to repurpose for Merkel cell carcinoma treatment (AID 1296009). Further: nearly all actives have a fitted effect of over 60% in size. Further: potency means the concentration at half of the fitted maximal effect. The conditions noted are these: MCC and control cell lines, CellTiter-Glo viability, 72 h; series mostly up to 46 µM. In short, it runs like this:
as §2

The next assay concerns CAOV3. Briefly: Primary qHTS to identify gynecologic anti-cancer compounds using libraries of approved drugs and bioactive compounds (AID 1345084). Further: on the % scale 0 is the no-effect control and ±100 the full control effect; nearly all actives have a fitted effect of over 55% in size. The note with it: Gynecologic cancer cell panel viability, ATPlite luminescence, 48 h; series mostly up to 57.5 µM. In short, it runs like this: as §3
The test system of the next assay is CASKI. The assay is described as above. The conditions noted are these: Gynecologic cancer cell panel viability, ATPlite luminescence, 48 h; series mostly up to 57.5 µM. In short, it runs like this: as §3
The next assay deals with W2. Briefly: qHTS profiling for inhibitors of Plasmodium falciparum proliferation (AID 504749). The note with it: P. falciparum in erythrocytes, SYBR Green DNA, 72 h; series mostly up to 28.7 µM. In short, it runs like this:
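P. falciparum-infected erythrocytes (0.3% parasitemia, 2.5% hematocrit final) were exposed to compounds for 72 h at 37 C in 5% CO2, then lysed with SYBR Green buffer overnight at room temperature; parasite DNA fluorescence was normalized to artemisinin and DMSO controls.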

Assay [4] deals with NIH3T3. Briefly: qHTS assay to identify novel small-molecules to repurpose for Merkel cell carcinoma treatment (AID 1296009). Further: nearly all actives have a fitted effect of over 60% in size. Further: potency means the concentration at half of the fitted maximal effect. The note with it: MCC and control cell lines, CellTiter-Glo viability, 72 h; at 44.8 µM (top of the series). In short, it runs like this:
as §2

Each structure is given as a SMILES string. Results filed as inconclusive are left out. Values without a mark were called inactive. Active and inactive are the calls of the source. The call rests on the fitted dose curve; in most records, active means well fitted curve in the direction sought with a large enough effect; inconclusive means small, poorly fitted or top-dose-only effect, or another doubt; inactive means no such curve, though single readings can be large; an effect the other way counts as inactive or inconclusive.

Regarding `CCN(CC)CCOC(=O)C(Cc1cccc2ccccc12)CC1CCCO1` (stereo not drawn), the figures for the max response in the assay with CRL-7250, with KB-3-1 and with NIH3T3 [2] were -0.146%, 13.9% and 3.27%, respectively. The outcome in the assay with HaCat [1] and in the assay with HACAT [3] was inactive. Also, the Potency entry in the assay with MCC-13, with MKL-1, in the assay with MKL-2, in the assay with UISO, with WaGa and in the assay on C33A was “inactive” throughout. Further, the Potency result in the assay with Es-2 and in the assay on HeLa was “inactive” each time.

With `C[C@]12CCC(=O)C=C1C=C[C@@H]1[C@@H]2CC[C@@]2(C)[C@H]1CC[C@@]21CCC(=O)O1`, the Potency is 7.5 µM (active) in the assay on CRL-7250 and 9.44 µM (active) in the assay with HEK293. The Potency entry in the assay on MCC-13, with MCC-26, in the assay on MKL-1, in the assay on MKL-2, with C33A and in the assay on CAOV3 was “inactive” throughout. Further, the Potency entry in the assay with Es-2 and with HeLa was “inactive” each time.

For `C#C[C@]1(O)CC[C@H]2[C@@H]3[C@H](C)CC4=C(CCC(=O)C4)[C@H]3CC[C@@]21C`, the max response in the assay with CRL-7250 was -3.96%; in the assay with KB-3-1 it was -4.12%; with NIH3T3 [2], -7.98%. In addition, the result with HaCat [1] and with HACAT [3] was inactive. In addition, the Potency entry in the assay with MCC-13, in the assay with MCC-26, in the assay on MKL-1, in the assay with UISO, in the assay on C33A and with CAOV3 was “inactive” in each case. In addition, the Potency result in the assay with CASKI, in the assay on Es-2 and in the assay with HeLa was “inactive” each time. Further, the Potency with WaGa is 18.8 µM (active).

As to `C[N+]1(C)CCC(=C(c2ccccc2)c2ccccc2)CC1`, the Potency result in the assay on W2, with MCC-13, in the assay with MKL-1, with MKL-2, in the assay on C33A and in the assay on CAOV3 was “inactive” throughout. In addition, the Potency result with CASKI, in the assay on Es-2 and in the assay on HeLa was “inactive” throughout. The max response is -1% in the assay with CRL-7250, 3.66% in the assay on KB-3-1 and -1.38% in the assay on NIH3T3 [2]. Moreover, the call with HaCat [1] and in the assay on HACAT [3] was inactive.

On to `CC1CCc2c(N3CCC(O)CC3)c(F)cc3c(=O)c(C(=O)O)cn1c23` (stereo not drawn), for which the max response was -8.92% in the assay with CRL-7250, -5.2% with HaCat [1], 15% in the assay with KB-3-1 and -20% with NIH3T3 [2]. In addition, the Potency entry in the assay on MCC-13, in the assay on MCC-26, in the assay on MKL-1, in the assay on MKL-2, in the assay with UISO and in the assay on WaGa was “inactive” throughout. Further, the Potency result in the assay on C33A, in the assay with CASKI, with Es-2 and with HeLa was “inactive” throughout.

Turning to `CC(C)=CCOc1ccc(/C=C/C(=O)c2ccc(OCC=C(C)C)cc2OCC(=O)O)cc1`, the max response was -15.2% in the assay with CRL-7250 and 1.11% with KB-3-1. In addition, the result in the assay on HaCat [1], with NIH3T3 [2], in the assay on HACAT [3] and in the assay with NIH3T3 [4] was inactive. Further, the Potency result in the assay with MCC-13, with MCC-26, in the assay on MKL-1, in the assay with MKL-2, with WaGa and in the assay with C33A was “inactive” throughout. Moreover, the Potency entry in the assay with CAOV3, in the assay on CASKI, with Es-2 and with HeLa was “inactive” in each case.

For `CC[N+](C)(CC)CCOC(=O)C(O)(c1ccccc1)C1CCCCC1` (stereo not drawn), the max response in the assay on CRL-7250 is -11.2%; in the assay on KB-3-1, 5.15%; with NIH3T3 [2], -5.74%. Moreover, the compound was classed as inactive in the assay on HaCat [1] and in the assay with HACAT [3]. For the same compound, the Potency result in the assay on MCC-13, with MCC-26, in the assay on MKL-1, in the assay with MKL-2, with UISO and in the assay with WaGa was “inactive” each time. The Potency entry in the assay with C33A, in the assay on CAOV3, with CASKI, with Es-2 and in the assay with HeLa was “inactive” throughout.
